# RE007 growth inh – less growth of the S. pombe RE007 Vpr strain; S. pombe RE007 Vpr strain, BacTiter-Glo ATP luminescence, 24 h; Potency, µM (titrated, usually from 92.2 µM), without a hit: at the highest dose activity change, negative = less growth, hits mostly inhibitors; 360,000 tested, 0.21% active; active = well fitted falling curve with a large enough effect; inconclusive = small, poorly fitted or top-dose-only effect; inactive = no such curve, though single readings can be large or run the other way; note: potency is the fitted concentration of half-maximal effect; % is set by controls: 0 for no effect and ±100 for the full control effect; nearly all actives have a fitted effect of over 50% in size
#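 Fission yeast strain RE007, carrying one chromosomally integrated HIV-1 vpr copy, was seeded at OD 0.01 in PMG+AL medium with 23 nL pinned compound. After 24 h at 30 °C and 99% humidity, viability was read by BacTiter-Glo luminescence.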
# Shiga inhibitor – inhibitors of Shiga toxin in Vero cells. Vero cells, Shiga toxin protein synthesis inhibition reporter. 290,000 tested, 9.2% active. inhibition, % at 38.7 µM. AID 2315; in the data active = inhibition mostly above about 28%, no sharp cut-off; inactive = mostly below about 43%; note: 0% is about no effect
# Cycloheximide cs – affects cycloheximide protein synthesis inhibition readout, counter-screen. cell reporter, cycloheximide protein synthesis inhibition counterscreen. max response, %. 300,000 tested, 12% active; in the data active = max response mostly above about 13%, no sharp cut-off; inactive = mostly below about 14%; note: read at 38.3 µM for the half of the compounds with a filed dose; 0% is about no effect
# LmPK inh – LmPK (Leishmania mexicana) enzyme inhibition. Q27686. purified LmPK, Kinase-Glo ATP luminescence, 1 h. Potency, µM (top dose mostly 57.5 µM), inactives show top-dose activity change, negative = inhibition, hits mostly inhibitors. 290,000 tested, 0.37% active; note: potency is the fitted concentration of half-maximal effect; % is set by controls: 0 for no effect and ±100 for the full control effect
# Target sequence (Q27686 whole entry, looked up): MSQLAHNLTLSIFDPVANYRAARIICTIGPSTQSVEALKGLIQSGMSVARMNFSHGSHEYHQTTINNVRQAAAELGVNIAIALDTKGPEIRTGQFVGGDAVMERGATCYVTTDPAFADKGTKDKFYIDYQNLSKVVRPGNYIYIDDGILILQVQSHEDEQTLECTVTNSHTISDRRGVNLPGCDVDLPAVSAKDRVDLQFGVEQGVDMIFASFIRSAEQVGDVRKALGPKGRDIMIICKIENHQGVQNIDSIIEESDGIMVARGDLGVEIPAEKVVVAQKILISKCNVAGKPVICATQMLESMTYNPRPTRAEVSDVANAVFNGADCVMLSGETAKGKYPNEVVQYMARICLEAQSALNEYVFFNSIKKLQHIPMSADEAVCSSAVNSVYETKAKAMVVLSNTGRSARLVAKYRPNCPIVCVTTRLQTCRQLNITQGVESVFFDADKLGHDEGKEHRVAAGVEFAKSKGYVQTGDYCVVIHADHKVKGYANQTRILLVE
#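 In 50 mM imidazole pH 7.2 with 7 mM MgCl2, LmPK (0.1 nM) turned over PEP (0.5 mM) and ADP (0.1 mM) for 1 h at room temperature. Luciferase read-out of ATP.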
# Giardia FBPA inh – blocks Giardia fructose-bisphosphate aldolase activity | 290,000 tested, 0.71% active | A8B2U2 | purified Giardia FBPA | AID 2451 | Potency, µM (doses to about 59.6 µM), for the others: top-dose activity, negative = inhibition, hits mostly inhibitors; note: potency is the fitted concentration of half-maximal effect; % is set by controls: 0 for no effect and ±100 for the full control effect; nearly all actives have a fitted effect of over 55% in size
#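 40 nM FBPA preincubated 10 min at RT with compound (up to 57.5 uM final), then substrate plus GAPDH/TPI/NAD/arsenate coupling and diaphorase/resazurin added. Fluorescence read after 20 min at RT, 525/598 nm.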
# Tb PYK inh – T. brucei pyruvate kinase inhibition | Q57TT1 | TbPYK enzyme, Kinase-Glo Plus ATP luminescence, 45 min | Potency, µM (top dose mostly 76.8 µM), for inactives: at the top dose activity, negative = inhibition, usual class: inhibitors | 410,000 tested, 0.12% active; note: potency is the fitted concentration of half-maximal effect; % is set by controls: 0 for no effect and ±100 for the full control effect; nearly all actives have a fitted effect of over 50% in size
#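 Activity of T. brucei pyruvate kinase was followed by Kinase-Glo Plus luminescence after the enzyme reacted 45 min at room temperature with 130 uM ADP (final) and substrate. Test compounds were added before ADP at multiple concentrations.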
# Starred values were filed as active, the others as inactive; ? = inconclusive; . = no result shown; [ ] = another dose, or the depositor's remark. Only a selection was taken, and hits are over-represented in it overall. Unless noted, calls come from the whole dose curve; as a rule, active = well fitted curve in the direction sought with a large enough effect; inconclusive = small, poorly fitted or top-dose-only effect, or another doubt; inactive = no such curve, though single readings can be large; an effect the other way counts as inactive or inconclusive.
SMILES,RE007 growth inh,Shiga inhibitor,Cycloheximide cs,LmPK inh,Giardia FBPA inh,Tb PYK inh
CSc1nc(N)c2ncn([C@@H]3O[C@H](COP(=O)(O)OP(=O)(O)OP(=O)(O)O)[C@H](O)[C@H]3O)c2n1,.,.,.,.,2.2%,.
CCc1cc2c(cc3c(=O)n(CC(=O)NCCc4ccccc4)ncn32)s1,.,.,.,.,.,-4.4%
O=C1C(=C(O)c2ccccc2)C(=O)c2ccccc21,-24.0%,23.7,14.2*,0.1%,-4.8%,0.4%
COc1ccccc1-c1n[nH]c(=S)n1Cc1ccccc1,-8.1%,-4.2,-0.9,-25.5%,22.8%,?
COCC(=O)N1CCC[C@@]2(CCN(Cc3nccs3)C2)C1,.,.,.,.,-0.1%,-2.5%
CCOC(=O)CN1C(=O)C(C)(C)Oc2ccc(C(=O)Nc3ccccc3)cc21,-8.0%,36.2,13.5*,3.0%,-6.4%,3.2%
CCOC(=O)C1CCN(C(=O)CNC(=O)c2nn(-c3ccc(OC)c(OC)c3)c(=O)c3ccccc23)CC1,15.6%,37.8,20.6*,-2.8%,8.6%,-0.3%
CCOc1ccc(NC(=O)Cn2cc(C(=O)c3ccc(C)c(C)c3)c(=O)c3cc(F)ccc32)cc1,.,.,.,.,.,4.4%
CN1CCN(C(=S)NCCc2ccccc2)CC1,-5.1%,44.5,35.0*,-1.7%,-15.1%,-2.8%
CO[C@H]1COC(=O)[C@@H](C)COC(=O)[C@@H](COCc2ccccc2)NC(=O)C/C=C\[C@H]1C,.,.,.,.,-0.2%[12.9 µM],.
Nc1cc(N)nc(SCCc2ccccc2)n1,-0.8%,26.3,16.5*,-3.7%,-6.0%,-1.9%
CCOc1cccc(/C=N/NS(=O)(=O)c2ccc(C)c([N+](=O)[O-])c2)c1O,25.2%,17.8,8.4,8.5%,20.2%,2.5%
C/C(=N\N=C1/NC(=O)C(C)S1)c1ccc([N+](=O)[O-])cc1 (configuration not stated),16.7%,8.9,-2.3,-1.3%,0.0%,-3.3%
CCc1ccc(NC(=O)c2cc(-c3ccco3)on2)cc1,1.8%,57.4*,52.5*,3.7%,-1.6%,-8.8%
Cn1c(CNc2ccccc2)nc2ccccc21,?,67.0*,36.6*,?,-2.0%,-0.8%
COC(=O)c1ccc(C2CC(=O)Nc3c2c(C)nn3-c2nc(C)cc(C)n2)cc1 (configuration not stated),.,.,.,.,.,-12.4%
O=NCc1ccc([N+](=O)[O-])o1,.,.,.,.,.,-15.2%
CCOC(=O)C1=C(CS(=O)(=O)c2ccc(C)cc2)NC(=O)NC1c1ccc(C(C)C)cc1 (configuration not stated),.,.,.,.,.,-5.7%
O=C(Cc1ccccc1)NCCSCc1ccccc1,-4.1%,26.5,18.9*,-3.5%,3.6%,-6.2%
CCc1ccc(NC(=O)C(=O)NCc2ccccn2)cc1,-0.2%,59.7*,23.9*,4.6%,0.8%,-0.8%
COC(=O)c1ccc(CNCC(=O)Nc2ccc(C(=O)OC)cc2)cc1,8.5%,-10.9,4.2,-0.4%,2.2%,3.9%
Cc1ccccc1C(=O)O/N=C(\N)Cc1cccs1,-29.4%,95.0*,87.6*,-11.7%,1.0%,1.4%
Cc1cccc(/C(N)=N/OC(=O)COc2ccc(Cl)cc2)c1,-9.8%,17.5,-3.0,4.9%,6.8%,0.8%
COC(=O)Oc1ccc(/C=C/C(=O)OC(C)C)cc1OC(=O)OC,5.4%,49.2,29.9*,-1.4%,6.9%,-8.3%
CS(=O)(=O)N(Cc1ccccc1)c1ccc(C(=O)N2CCN(c3cccc(Cl)c3)CC2)cc1,-3.1%,42.1,22.1*,6.5%,2.4%,3.4%
SMILES,RE007 growth inh,Shiga inhibitor,Cycloheximide cs,LmPK inh,Giardia FBPA inh,Tb PYK inh
CC(C)(C)n1ncc2c(=O)n(CC(=O)Nc3ccc(Cl)cc3)cnc21,-0.3%,-5.8,1.4,4.2%,10.6%,3.3%
COc1ccc(-c2nsc(NC(=O)c3oc4cc(C)c(C)cc4c3C)n2)cc1,.,.,.,.,.,-0.1%
COC(=O)CSc1nc2ccc(C)cc2cc1C#N,-20.4%,149.2*,36.4*,14.0%,-4.1%,2.3%
Nn1c(Nc2ccccc2)nc2sc3c(c2c1=O)CCC3,-7.0%,85.6*,26.1*,2.1%,-9.6%,-8.6%
Cc1ccc2c(c1)c1c(c(=O)n(-c3ccccc3C)c(=O)n1Cc1ccccc1F)n2C,.,.,.,.,.,0.5%
COc1ccc(/C=C/C(=O)CCC(=O)O)cc1,-28.2%,56.3*,32.0*,-7.2%,5.1%,-15.3%
Cc1nc2ccn(Cc3cccs3)c(=O)c2cc1C(=O)N1CCN(c2ccccc2F)CC1,.,.,.,.,.,-4.9%
O=C(Nc1sc2c(c1C(=O)O)CCC2)c1cccs1,?,114.6*,48.2*,?,?,-17.2%
C(=N\N=C\c1cccnc1)/c1cccnc1,-13.2%,25.8*,40.3*,-0.9%,5.7%,-0.1%
CCOC(=O)CN1C(=O)S/C(=C/c2ccc(C)o2)C1=O,-6.4%,46.5*,24.4*,2.4%,-28.9%,-2.7%
CCCCCCCC1=Cc2ccccc2C(C(C(=O)OC)C(=O)OC)N1C(=O)OC (configuration not stated),.,.,.,-3.1%[11.5 µM],3.9%[12.9 µM],.
Fc1ccccc1CSc1nnc(-c2cccnc2)o1,-7.0%,109.6*,47.9*,-0.6%,0.3%,5.8%
COc1ccc(C(=O)Nc2ccc(NC(=O)c3ccco3)cc2)cc1,2.7%,29.2,-6.3,4.5%,-3.4%,-9.1%
O=C(O)c1cc(N/N=C/c2ccc3c(c2)OCCO3)ccc1Cl,19.8%,116.0*,109.2*,4.5%,-0.4%,-7.0%
CC1=C(O)C(=O)C=C2C1=CC=C1C2(C)CCC2(C)C3CC(C)(C(=O)O)CCC3(C)CCC12C (configuration not stated),?,.,.,.,.,35.5µM*
Cc1[nH]nc2c1C(c1ccc(F)cc1)C(C#N)=C(N)O2 (configuration not stated),1.8%,-16.4,-6.7,-4.2%,2.4%,8.6%
Cc1ccc(-n2c(CCC(=O)O)ccc2-c2cccs2)cc1C,-24.0%,39.1,7.9*,-0.7%,27.3%,?
CCOC(=O)c1ccc(NC(=O)CN2C(=O)CSCC2=O)cc1,0.5%,-10.3,10.1,-2.0%,-1.1%,-7.9%
COc1ccc(CN(C(=O)Nc2cccc(Cl)c2)c2ccccn2)cc1OC,.,.,.,.,.,4.1%
CCOC(=O)c1cccc(NC(=O)C(CC(C)C)N2Cc3ccccc3C2=O)c1 (configuration not stated),.,.,.,.,.,-0.6%
CCC(=NCC1CCCO1)c1c(O)n(Cc2ccccc2)c(=O)[nH]c1=O (configuration not stated),3.6%,-2.5,-4.5,0.4%,11.4%,-7.1%
Cn1/c(=N/N=C/c2ccccn2)sc2ccccc21,-25.3%,91.5*,51.1*,-5.4%,-18.5%,5.0%
CCCn1nnc(NC(=O)c2cccnc2Cl)n1,6.7%,-1.3,-3.7,0.6%,1.6%,1.0%
N=C1SCC(=O)N1c1nc(-c2ccccc2)cs1,-15.3%,40.6,21.0*,2.7%,-0.9%,2.6%

# Source: PubChem
